Compound activity deposited in PubChem BioAssay by several laboratories.
Hits are enriched below; roughly 5% of the tested compounds scored in any of these assays.
SENP8 block-1 – blocks human SENP8 cleavage of Nedd8 substrate. recombinant SENP8, Nedd8 substrate fluorescence. inhibition, % at 20 µM. hit rate 0.64% among 360,000. AID 602440; in the data active = inhibition mostly above about 40%, no sharp cut-off; inactive = mostly below about 27%
Target sequence (Q96LD8 whole entry, looked up): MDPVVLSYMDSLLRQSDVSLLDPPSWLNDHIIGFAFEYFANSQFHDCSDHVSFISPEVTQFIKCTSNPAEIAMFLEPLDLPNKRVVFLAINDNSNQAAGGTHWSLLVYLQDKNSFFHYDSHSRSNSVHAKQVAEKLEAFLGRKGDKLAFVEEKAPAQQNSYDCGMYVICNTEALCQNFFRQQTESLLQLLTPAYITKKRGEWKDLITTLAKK
AHR activator – human AHR activation; AHR-responsive luciferase reporter cells, luminescence; hit rate 2.5% among 320,000; activation, % at 5 µM; in the data active = activation above about 47%;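 note: 0% = vehicle wells and 100% = reference agonist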
SENP7 inh – blocks the human protease SENP7; recombinant SENP7, Z-RLRGG-aminoluciferin luminescence, 40 min; inhibition, % at 5 µM; hit rate 1.5% among 330,000; AID 434973;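 active = inhibition above about 50% at the single test dose, limit read from the data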;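 note: plate controls were DMSO with enzyme for no effect and no enzyme buffer wells for full effect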
Target sequence (Q9BQF6 706-1050 limits assumed): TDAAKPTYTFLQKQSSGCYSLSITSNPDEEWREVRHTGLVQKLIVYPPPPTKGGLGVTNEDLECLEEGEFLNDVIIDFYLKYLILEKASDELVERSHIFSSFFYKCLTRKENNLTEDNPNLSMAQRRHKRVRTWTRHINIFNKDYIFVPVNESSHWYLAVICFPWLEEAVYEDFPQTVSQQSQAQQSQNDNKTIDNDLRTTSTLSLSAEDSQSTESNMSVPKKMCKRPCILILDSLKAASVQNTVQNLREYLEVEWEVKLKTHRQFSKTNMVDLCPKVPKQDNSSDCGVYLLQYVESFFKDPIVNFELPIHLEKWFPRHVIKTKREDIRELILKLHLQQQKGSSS
SENP6 inh – SENP6 protease inhibition. Q9GZR1. Recombinant SENP6 catalytic domain, aminoluciferin luminescence. inhibition, % at 10 µM. hit rate 1.8% among 330,000. AID 2599;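 active = inhibition above about 50% at the single tested dose, limit read from the data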;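 note: plate controls were DMSO wells with enzyme for no effect and DMSO wells lacking enzyme for full effect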
SENP8 block-2 – inhibitors of human SENP8 protease; Q96LD8; purified SENP8, Z-RLRGG-aminoluciferin cleavage, luminescence; inhibition, % at 10 µM; hit rate 1.2% among 330,000; in the data active = inhibition above about 50%
EBI2 antag – blocks human EBI2 receptor beta-arrestin signaling. P32249. EBI2 beta-arrestin recruitment, luminescence, 7a,25-OHC stimulated. inhibition, % at 5 µM. hit rate 0.81% among 360,000; in the data active = inhibition above about 38%;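 note: enzyme fragment complementation signal reports receptor beta-arrestin coupling in cells; 0% = agonist plus DMSO wells and 100% = wells without agonist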
SENP8 conf – confirmation of human SENP8 protease inhibitors | hit rate 40% among 6,200 | Recombinant SENP8, Z-RLRGG-aminoluciferin luminescence, 60 min | shares compounds with SENP7 inh | inhibition, % at 12.5 µM;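 active = mean inhibition across replicates above about 50%, limit read from the data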
SENP6 conf – human SENP6 inhibition, confirmed. shares compounds with SENP7 inh. inhibition, % at 12.5 µM. recombinant SENP6, Z-RLRGG-aminoluciferin luminescence. hit rate 58% among 6,200
SENP7 conf – human SENP7 inhibition, confirmed. shares compounds with SENP7 inh. recombinant SENP7, Z-RLRGG-aminoluciferin luminescence, 40 min. inhibition, % at 12.5 µM. hit rate 69% among 6,200. AID 488917
Casp3 select – inhibits human caspase-3 in SENP selectivity test | shares compounds with SENP7 inh | purified caspase-3, Z-DEVD-aminoluciferin luminescence, 60 min | inhibition, % at 12.5 µM | hit rate 60% among 6,200;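 active = mean inhibition above about 50%, limit read from the data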;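 note: plate controls were enzyme with DMSO for no effect and wells without caspase-3 for full effect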
Luc interf – luminescence interference (SENP counter-screen); Pre-incubated SENP8/Z-RLRGG-aminoluciferin, luciferase luminescence interference; AID 488919; shares compounds with SENP7 inh; inhibition, % at 12.5 µM; hit rate 39% among 6,200;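 active = mean inhibition above about 50% when retested at one dose, limit read from the data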;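 note: plate controls were DMSO wells with completed reaction for no effect and substrate without enzyme for full effect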
An asterisk follows results filed as active; · = no result shown.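 Rule for the calls, unless noted: active = mean inhibition above about 50% in the one-dose retest (limit read from the data); inactive = the rest.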

SMILES	SENP8 block-1	AHR activator	SENP7 inh	SENP6 inh	SENP8 block-2	EBI2 antag	SENP8 conf	SENP6 conf	SENP7 conf	Casp3 select	Luc interf
CC(=O)C1C=CC(C)(C(=O)O)C2C=C(C)C(=O)C(C)(O)C12 (configuration not stated)	14	·	·	·	·	-10	·	·	·	·	·
Cc1nc(N)nc(Nc2ccc(C#N)cc2)c1Br	0	1	2	3	0	-12	·	·	·	·	·
O=C(/C=C/c1ccccc1)Nc1sc2c(c1C(=O)O)CCC2	0	36	7	-5	69*	14	-5	74*	90*	73*	81*
O=C(Nc1cccc(F)c1)c1ccc2c(c1)OCCO2	2	-9	93*	89*	87*	0	-4	88*	99*	90*	89*
Cc1cc(NC(=O)c2ccc3c(c2)OCO3)ccc1NC(=O)c1ccco1	21	-8	92*	91*	91*	9	8	90*	100*	96*	90*
CNc1ncnc2c1ncn2[C@H]1CN(Cc2ccccc2)C[C@@H](CO)O1	-3	·	·	·	·	4	·	·	·	·	·
COc1ccc(-c2csc(Nc3ncccc3C)n2)cc1	11	37	93*	100*	92*	42	95*	97*	102*	87*	92*
CC(=O)OCCN(C)c1cc(SC(C)C)c2nonc2c1[N+](=O)[O-]	1	4	2	4	0	-8	·	·	·	·	·
O=C(Cn1ncc2c([nH]c3ccccc32)c1=O)N1CCc2ccccc2C1	2	1	-2	7	0	-17	·	·	·	·	·
COc1ccc2sc3ccccc3c(=O)c2c1OC	-23	0	-4	20	5	-1	·	·	·	·	·
COc1ccc2c(c1OC)C(=O)OC2Nc1nc(-c2cc3ccccc3oc2=O)cs1 (configuration not stated)	-242	-6	91*	96*	90*	9	91*	95*	88*	94*	86*
COc1ccc2oc(=O)c(C(=O)Oc3ccc(NC(C)=O)cc3)cc2c1	-267	3	-8	-2	-4	0	·	·	·	·	·
N#Cc1ccsc1NC(=O)COC(=O)c1cc(Br)ccc1O	-70	6	85*	95*	89*	-2	75*	82*	87*	70*	23
Clc1ccc(-c2nnc(-c3ccccc3)o2)c(Cl)c1	-6	-4	97*	96*	90*	20	85*	87*	95*	88*	47
COC(=O)c1ccc(COC(=O)c2cccnc2Cl)cc1	6	-1	46	51*	37	11	50*	46	79*	66*	56*
c1ccc(-c2noc(-c3ccc4ccccc4c3)n2)cc1	-25	38	98*	92*	90*	25	12	9	2	43	4
CCCCNC1=CC(=O)C(=O)c2ccccc21	85*	53*	81*	93*	86*	9	61*	87*	74*	91*	5
O=C(Nc1ccc(OCc2ccccc2)cc1)c1cccnc1	4	4	32	3	2	-15	·	·	·	·	·
O=C(O)c1cccnc1SCC(=O)N1CCCc2ccccc21	6	2	1	-8	-3	-3	·	·	·	·	·
O=C1c2ccccc2C(=O)N1c1ccc(Cc2ccncc2)cc1	18	-9	-5	-32	-7	-19	·	·	·	·	·
Cc1nc(-c2ccc(NC(=O)c3ccccc3)cc2)cs1	4	-7	97*	97*	94*	10	87*	97*	101*	96*	83*
Cc1ccc(S(=O)(=O)/N=C2\C=C(Nc3cccc(C(=O)O)c3)C(=O)c3ccccc32)c(C)c1	81*	20	55*	95*	94*	13	60*	97*	48	19	0
Fc1ccc(-c2nc(-c3cnccn3)no2)c(Cl)c1	13	5	85*	88*	81*	-7	85*	85*	96*	94*	50
Oc1c(Br)cc(Br)cc1CNc1cccc2cccnc12	-70	45	88*	85*	91*	-2	4	21	22	4	-3
O=C(N/N=C/c1cccs1)c1[nH]ncc1Br	9	·	76*	76*	50	-10	61*	58*	86*	90*	68*
SMILES	SENP8 block-1	AHR activator	SENP7 inh	SENP6 inh	SENP8 block-2	EBI2 antag	SENP8 conf	SENP6 conf	SENP7 conf	Casp3 select	Luc interf
Cc1cccc2c1NC(=O)C21N2CCCC2C(C(=O)c2ccc3ccccc3c2)C12C(=O)Nc1ccccc12 (configuration not stated)	·	17	3	5	-6	·	·	·	·	·	·
CCCCCn1nnc2c(=O)oc3ccccc3c21	-15	-2	4	-2	4	-3	·	·	·	·	·
CCCOc1ccc(N2C(=O)CC(N(CCOC34CC5CC(CC(C5)C3)C4)C(C)=O)C2=O)cc1 (configuration not stated)	10	2	-4	-27	-2	4	·	·	·	·	·
O=C1CCCCC1(c1ccccc1)c1ccccc1	5	·	·	·	·	-4	·	·	·	·	·
O=C(Nc1ccc(-c2nnc(-c3ccccc3)o2)cc1)C(F)(F)F	-196	8	91*	76*	66*	-2	-7	-3	-5	-4	-16
Cc1ccc(N=Nc2c(N)n[nH]c2N)cc1	29	6	9	7	1	-5	·	·	·	·	·
O=C(CC(Nc1ccc(Cl)cc1)C(=O)O)c1ccccc1 (configuration not stated)	-108	1	81*	92*	77*	-4	42	86*	78*	67*	35
COc1ccc2[nH]c(=O)c(CN(CC3CCCO3)S(=O)(=O)c3ccccc3F)cc2c1 (configuration not stated)	-313	1	12	-18	-1	-5	·	·	·	·	·
O=C(Nc1ccc2c(c1)OCO2)OCc1ccccc1	15	-5	60*	-22	38	1	52*	51*	82*	53*	34
Fc1ccc(-c2nc3ccccc3[nH]2)cc1	10	18	83*	83*	64*	-6	-7	64*	89*	84*	72*
COc1cc2nc3occc3c(OC)c2cc1OC	-56	-10	8	-2	-7	-3	·	·	·	·	·
COc1ccc(NC(=O)c2c(NC(=O)CNCc3ccco3)sc3c2CCC3)c(OC)c1	-18	6	2	0	3	24	·	·	·	·	·
